Activity calls are given as the source filed them.

The subject of assay [1] is Plasmodium falciparum Sir2 (PF13_0152, Sir2A). Nature of the assay: pfSir2 binders on small-molecule microarrays, primary screen, biochemical, small-molecule microarray, 635 nm fluorescence (AID 1098).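 Also: score merges spot fluorescence intensity with its signal-to-noise ratio.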 The settings on record: small-molecule microarray binding, fluorescence 635 nm; higher = more signal.
Assay [2] in a line: small-molecule microarray binders of probe aDKK1, primary screen, biochemical, biotinylated probe, 635/667 nm fluorescence (AID 1099).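 Also: score merges 667nm spot fluorescence with signal to noise across triplicate slides; reference of the scale not given here.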 The settings on record: higher = more signal.
The nature of assay [3]: small-molecule microarray binders of probe aCHRDL2, primary screen, biochemical, biotinylated probe, 635/667 nm fluorescence (AID 1100). The settings on record: higher = more signal.
The nature of assay [4]: splicing luciferase reporter signal modulators, primary screen, spliceosome inhibition project, cell-based, HEK293, splice +/- reporter (AID 1101).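 Also: HEK293 cells carrying a splicing-competent luciferase reporter gene; test concentration not given here.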 The settings on record: luminescence, 24 h, higher = more signal, called active from +8 up or from −8 down. A general note: A reporter such as luciferase makes a cellular process visible.
For assay [5], the target named is Fibroblast growth factor 10 (Homo sapiens) (UniProt O15520). Nature of the assay: FGF10 binders on small-molecule microarrays, primary screen, biochemical, small-molecule microarray, 635 nm fluorescence (AID 1102). The settings on record: FGF10 binding, fluorescence 635 nm, higher = more signal.
Fibroblast growth factor 10 (Homo sapiens), sequence (O15520 whole entry, looked up): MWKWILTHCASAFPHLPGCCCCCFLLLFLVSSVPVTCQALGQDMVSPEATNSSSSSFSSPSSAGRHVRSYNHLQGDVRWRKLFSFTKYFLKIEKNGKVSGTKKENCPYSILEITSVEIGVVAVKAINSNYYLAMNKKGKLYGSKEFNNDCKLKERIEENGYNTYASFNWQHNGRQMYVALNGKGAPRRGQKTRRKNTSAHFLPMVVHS
For assay [6], the system named is glycogen synthase kinase-3 (GSK3A per assay name; protocol says GSK3B). The assay is described as follows: GSK3 binders on small-molecule microarrays, primary screen, biochemical, small-molecule microarray, 635 nm fluorescence, GSK3A (AID 1103). Also: the record names both GSK3A and GSK3B. The settings on record: small-molecule microarray binding, fluorescence 635 nm; higher = more signal.
Assay [7] deals with Epidermal growth factor receptor (Homo sapiens) (UniProt P00533). Nature of the assay: EGFR binders on small-molecule microarrays, primary screen, biochemical, small-molecule microarray, 635 nm fluorescence (AID 1104).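 Also: score merges 667 nm emission intensity with spot signal to noise over triplicate slides.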 The settings on record: EGFR binding, higher = more signal.
Epidermal growth factor receptor (Homo sapiens), sequence (P00533 whole entry, looked up): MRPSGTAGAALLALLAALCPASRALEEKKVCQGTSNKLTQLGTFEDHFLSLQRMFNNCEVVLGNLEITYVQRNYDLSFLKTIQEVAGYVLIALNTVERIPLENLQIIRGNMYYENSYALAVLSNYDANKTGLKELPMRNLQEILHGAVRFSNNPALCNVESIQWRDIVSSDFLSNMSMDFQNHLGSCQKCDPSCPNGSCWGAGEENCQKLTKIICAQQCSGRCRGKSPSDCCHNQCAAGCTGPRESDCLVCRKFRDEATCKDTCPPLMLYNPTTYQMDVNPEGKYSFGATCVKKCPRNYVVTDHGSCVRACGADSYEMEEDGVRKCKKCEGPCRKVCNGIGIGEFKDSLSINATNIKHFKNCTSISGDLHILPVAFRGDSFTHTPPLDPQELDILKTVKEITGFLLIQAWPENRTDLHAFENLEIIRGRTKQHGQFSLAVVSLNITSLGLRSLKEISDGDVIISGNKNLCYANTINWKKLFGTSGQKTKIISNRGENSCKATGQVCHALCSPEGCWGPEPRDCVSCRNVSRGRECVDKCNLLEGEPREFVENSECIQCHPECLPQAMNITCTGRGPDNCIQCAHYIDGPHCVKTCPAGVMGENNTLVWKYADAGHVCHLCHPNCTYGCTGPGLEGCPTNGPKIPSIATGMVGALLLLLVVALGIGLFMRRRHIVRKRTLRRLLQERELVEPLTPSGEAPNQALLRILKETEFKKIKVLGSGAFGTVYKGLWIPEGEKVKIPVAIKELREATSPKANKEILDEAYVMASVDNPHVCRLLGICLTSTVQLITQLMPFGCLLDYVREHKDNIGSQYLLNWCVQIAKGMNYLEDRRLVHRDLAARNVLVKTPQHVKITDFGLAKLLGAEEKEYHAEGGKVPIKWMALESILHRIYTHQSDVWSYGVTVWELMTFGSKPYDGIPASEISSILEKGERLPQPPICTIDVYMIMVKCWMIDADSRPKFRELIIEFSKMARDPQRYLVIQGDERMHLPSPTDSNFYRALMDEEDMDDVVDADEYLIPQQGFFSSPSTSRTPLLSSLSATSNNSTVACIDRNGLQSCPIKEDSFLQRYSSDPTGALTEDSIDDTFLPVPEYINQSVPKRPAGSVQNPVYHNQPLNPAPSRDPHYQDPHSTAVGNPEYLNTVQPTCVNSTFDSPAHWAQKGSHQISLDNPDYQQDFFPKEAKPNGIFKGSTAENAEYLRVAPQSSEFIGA
The target of assay [8] is Follistatin-related protein 3 (Homo sapiens) (UniProt O95633). The assay is described as follows: FSTL3 binders on small-molecule microarrays, primary screen, biochemical, small-molecule microarray, 635 nm fluorescence (AID 1105).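 Also: score merges emission near 667 nm and signal to noise per printed spot across three slides.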 The settings on record: FSTL3 binding, higher = more signal.
Follistatin-related protein 3 (Homo sapiens), sequence (O95633 whole entry, looked up): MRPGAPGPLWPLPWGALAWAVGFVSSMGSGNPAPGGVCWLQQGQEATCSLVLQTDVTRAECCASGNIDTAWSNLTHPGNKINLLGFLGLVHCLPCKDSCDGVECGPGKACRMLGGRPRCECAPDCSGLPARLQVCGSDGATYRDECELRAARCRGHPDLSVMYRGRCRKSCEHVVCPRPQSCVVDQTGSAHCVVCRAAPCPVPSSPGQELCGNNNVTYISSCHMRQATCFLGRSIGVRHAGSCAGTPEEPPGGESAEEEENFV
For assay [9], the target named is Dickkopf-related protein 1 (Homo sapiens) (UniProt O94907). The assay is described as follows: DKK1 binders on small-molecule microarrays, primary screen, biochemical, small-molecule microarray, 635 nm fluorescence scan (AID 1106).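 Also: score merges emission near 667 nm with signal to noise over three replicate slides.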 The settings on record: DKK1 binding, higher = more signal.
Dickkopf-related protein 1 (Homo sapiens), sequence (O94907 whole entry, looked up): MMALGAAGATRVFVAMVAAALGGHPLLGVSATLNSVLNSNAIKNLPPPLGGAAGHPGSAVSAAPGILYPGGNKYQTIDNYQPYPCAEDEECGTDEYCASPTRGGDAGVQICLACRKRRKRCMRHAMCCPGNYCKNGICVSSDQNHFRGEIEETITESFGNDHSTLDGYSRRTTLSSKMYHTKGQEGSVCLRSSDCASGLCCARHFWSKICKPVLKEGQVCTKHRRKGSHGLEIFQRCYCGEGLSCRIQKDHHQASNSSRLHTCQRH
Assay [10] relates to Inhibin beta A chain (activin A). The assay is described as follows: INHBA (activin A) binders on microarrays, primary screen, biochemical, small-molecule microarray, 635 nm fluorescence scan (AID 1107).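 Also: mouse activin A protein probed at 4.33 µg/mL on printed slides; score merges bound-protein fluorescence near 667 nm with spot signal-to-noise.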 The settings on record: small-molecule microarray binding, higher = more signal.

Consider `[N-]=[N+]=NCc1ccccc1[C@@H]1OC(c2ccc(OCCCO)cc2)=N[C@]1(Cc1ccccc1N=[N+]=[N-])C(=O)O`, for which the composite z-score in assay [1] is 1.45; in assay [2] it was 1.35; in assay [3], 1.11; in [5], 1.15; in assay [6], 1.26; in [7], 0.268. For the same compound, the results for the composite z-score in assay [8], in assay [9] and in assay [10] were 1.03, -0.075 and 0.848, respectively. Besides, in assay [4], the z-score is -1.48 (inactive).
On to `O=C1O[C@H](c2ccccc2)[C@H](c2ccccc2)N2[C@H]1[C@@H](C(=O)O)[C@]1(C(=O)Nc3ccc(C#CCCO)cc31)[C@H]2c1ccc(OCCO)cc1`, for which the composite z-score was -0.164 in assay [1]; 0.564 in assay [2]; 0.834 in assay [3]; 1.12 in assay [5]; 1.27 in assay [6]; 0.0453 in [7]. Further, the composite z-score in assay [8] was determined as 0.446; in [9], 0.488; in assay [10], 1.31. Moreover, the z-score in [4] is -0.155 (inactive).
Regarding `C=CCN1C(=O)[C@@]2(O[C@@H](CCn3cc([C@H](O)c4ccccc4)nn3)[C@H]([Si](C)(C)c3ccc(OC)cc3)[C@H]2C)c2cc(N3C(=O)c4cccc5cccc3c45)ccc21`, the composite z-score in assay [1] was 0.0764; in [2], -0.236; in [3], 0.401; in [5], -0.859; in assay [6] it was -1.37; in assay [7], -1.04. Further, the composite z-score was -1.06 in assay [8], -1.12 in [9] and -0.893 in assay [10]. Further, the z-score in [4] is -0.447 (inactive).
For `CC(C)(C)N1CC=CC23O[C@@H]4C=CCCOC(=O)C4[C@H]2C(=O)N(CCCCCCO)[C@@H]3C1=O` (stereo not given in full), the composite z-score in assay [1] is 1.34; in [2], 0.017; in assay [3], 0.0876; in [5], -0.0479; in [6] it was -0.404; in assay [7], -1.09. For the same compound, the composite z-score in [8] was -0.63; in assay [9] it was -0.983; in assay [10], 0.406. In addition, the z-score in assay [4] was 0.416 (inactive).
For `C=CC[C@@]1(C(=O)N(C)C)N=C(c2ccc(OCCCO)cc2)O[C@@H]1c1ccccc1CN=[N+]=[N-]`, the composite z-score was determined as 0.964 in assay [1]; 1.19 in assay [2]; 1.13 in assay [3]; 1.42 in [5]; 1.33 in [6]; 0.493 in [7]. For the same compound, the composite z-score in [8] was 1.38; in assay [9], 0.488; in assay [10], 1.23. In addition, the z-score in assay [4] is -0.475 (inactive).
`OCCCC1=CC(c2ccc(CN3CCCC3)cc2)N(Cc2cccc(OC(F)(F)F)c2)CC1` (stereo not given): the composite z-score in assay [1] was 0.203; in [2] it was -0.0082; in [3], 0.983; in [5], -0.327; in assay [6], -0.517; in [7], 0.297. For the same compound, the composite z-score in [8] was 0.0596; in [9], 0.0657; in assay [10] it was 1.65. Besides, the z-score in assay [4] is -1.35 (inactive).
On to `C=C(COC)C(=O)CC[C@@H](OC(=O)c1ccccc1-c1ccccc1C(=O)O)c1ccc(OCCO)cc1`, for which the composite z-score was 0.398 in [1]; -0.321 in assay [2]; 0.0721 in assay [3]; 0.983 in assay [5]; -0.278 in [6]; -0.487 in [7]. Moreover, the composite z-score in [8] came out at 0.684; in assay [9], 0.0668; in [10], 1.08. The z-score in assay [4] is 0.833 (inactive).
Regarding `CC(C)=C1C(=O)C(c2ccccc2)=C2CN3C(=O)N(CCc4ccccc4)C(=O)[C@]3(C)[C@H]21`, the composite z-score in assay [1] was 1.27; in [2], 0.915; in [3], 1.13; in assay [5], 0.139; in assay [6], -0.701; in assay [7], -0.276. The composite z-score is -0.0755 in [8], -0.538 in assay [9] and 1.02 in assay [10]. In assay [4], the z-score is 1.15 (inactive).
For `CC1=C([C@H](O)CCc2ccccc2)[C@H](CO)n2c(=O)n(-c3ccccc3)c(=O)n2C1`, the composite z-score in assay [1] was -0.385; in assay [2], -0.204; in assay [3], -0.48; in assay [5] it was 0.233; in assay [6], 0.196; in [7], 0.167. In addition, the composite z-score in assay [8] was -0.0401; in assay [9] it was 0.231; in assay [10], 0.472. Further, the z-score in assay [4] was -1.04 (inactive).
As to `CC(=O)c1ccc(C(O)C2C=CC3C(=O)N(c4ccccc4)C(=O)C3N2Nc2ccc(C(C)C)cc2)cc1` (stereo not given), the composite z-score in assay [1] is 0.696; in assay [2], 1.46; in assay [3], 0.865; in assay [5] it was 1.01; in [6] it was 0.806; in assay [7], 0.314. Moreover, the composite z-score in assay [8] was 1.25; in assay [9], -0.0216; in assay [10] it was 1.05. The z-score in assay [4] was -0.385 (inactive).
Regarding `O=C1N(CCS(=O)(=O)c2ccccc2)c2ccccc2C[C@]12N=C(c1ccc(OCCCO)cc1)O[C@@H]2c1ccccc1`, the composite z-score in [1] was found to be 1.23; in [2] it was 0.924; in assay [3] it was 0.775; in [5] it was 1.02; in [6] it was 1.19; in assay [7] it was 0.468. In addition, the values for the composite z-score in assay [8], in [9] and in [10] were 1.34, 1.01 and 0.865, respectively. Besides, the z-score in assay [4] is 0.276 (inactive).
As for `COC(=O)[C@@]1(Cc2ccc(F)cc2)[C@H]2c3cc(C(=O)N(C)C)n(CCc4ccc(O)c(O)c4)c3C[C@H]2CN1C(=O)c1ccccc1`, the composite z-score is 0.681 in assay [1]; 0.52 in [2]; 0.828 in [3]; 0.842 in assay [5]; -0.292 in assay [6]; -0.147 in assay [7]. Besides, the composite z-score in [8] was -0.439; in assay [9], -0.372; in assay [10] it was 0.239. Further, in assay [4], the z-score was 0.692 (inactive).
`CN(C)CCCNC(=O)[C@@]1(C)c2ccccc2C(=O)N(Cc2ccc(OC(F)(F)F)cc2)[C@H]1c1ccc(CO)cc1`: the composite z-score in [1] is 1.33; in assay [2] it was -0.0469; in assay [3] it was 0.63; in assay [5] it was -0.365; in assay [6], -0.417; in assay [7], -0.786. Moreover, the figures for the composite z-score in [8], in assay [9] and in [10] were -0.811, -0.912 and 0.462, respectively. Further, the z-score in assay [4] was 0.399 (inactive).
As to `COc1ccc([Si](C)(C)[C@H]2[C@H](CC(=O)N3CCC[C@H]3CO)O[C@@]3(C(=O)N(Cc4ccc(N5CCCCC5=O)cc4)c4ccccc43)[C@@H]2C)cc1`, the composite z-score in assay [1] was 1.17; in assay [2], -0.28; in [3], -0.466; in [5], 1.18; in assay [6], 1.09; in [7], 0.639. For the same compound, the composite z-score was found to be 1.23 in assay [8], 0.863 in [9] and 0.704 in assay [10]. Also, the z-score in assay [4] was -1.16 (inactive).
For the compound `CCCC[C@H]1OB(O)C[C@H]2C1=C(COc1ccccc1)C[C@H]1C(=O)C=CC(=O)[C@H]12`, the composite z-score in assay [1] is 0.268; in assay [2], 1.07; in assay [3] it was -0.56; in assay [5], 0.638; in [6] it was 0.474; in assay [7], 0.286. The composite z-score in assay [8] was found to be 1.02; in assay [9], 0.966; in assay [10], 0.825. In addition, in assay [4], the z-score is -0.171 (inactive).

Source of the values: PubChem BioAssay.
